Laboratory results published in PubChem BioAssay (NCI).
Compounds without any hit were thinned out: in the full panel of roughly 79,000, 15% have a hit. Cut-off read from the data, not from the text of the source: active = growth inhibition above about 70%; inactive = the rest.

Legend:
[1] = NCI Yeast Anticancer Drug Screen. Data for the rad50 strain (AID 155);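 note: 0% = growth of vehicle-only cultures of the same strain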; conditions: S. cerevisiae rad50 strain growth inhibition; at 50.0 µM; active compounds read high
In short: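 A DNA repair-deficient yeast mutant serves as the test organism; compound-induced growth inhibition is calculated against vehicle-treated cells.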

[2] = NCI Yeast Anticancer Drug Screen. Data for the sgs1 mgt1 strain (AID 161);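 note: 0% = growth of cultures given vehicle only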; conditions: S. cerevisiae sgs1 mgt1 strain, at 50.0 µM, active compounds read high
In short: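 Yeast cells carrying a defined DNA-repair defect were exposed to test compounds. Growth inhibition was measured relative to vehicle-treated controls.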

[3] = NCI Yeast Anticancer Drug Screen. Data for the cln2 rad14 strain (AID 165);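 note: 0% = growth equal to vehicle treated cultures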; conditions: S. cerevisiae cln2 rad14 strain, at 50.0 µM, active compounds read high
In short: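 Relative to vehicle controls, growth inhibition of compound-treated cln2 rad14 yeast was recorded.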

[4] = NCI Yeast Anticancer Drug Screen. Data for the bub3 strain (AID 167); conditions: S. cerevisiae bub3 mutant strain, at 50.0 µM, active compounds read high
In short: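 Inhibition values come from growth of compound-treated mutant yeast normalised to vehicle-treated controls.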

[5] = NCI Yeast Anticancer Drug Screen. Data for the mlh1 rad18 strain (AID 175); conditions: S. cerevisiae mlh1 rad18 strain growth inhibition; at 50.0 µM; active compounds read high
In short: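 Test agents were incubated with a yeast strain of defined genotype (DNA damage repair defect). Inhibition of growth was derived by comparison with vehicle-exposed cultures.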

[6] = NCI Yeast Anticancer Drug Screen. Data for the mec2-1 strain (AID 157); conditions: S. cerevisiae mec2-1 strain, at 50.0 µM, active compounds read high
In short: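 Readout is yeast growth inhibition, normalised to vehicle-treated controls, in the mec2-1 strain exposed to compound.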

Measured: growth inhibition

CCOC(=O)C1OC1c1ccccc1 (stereo unspecified)
inactive: [1] 24.5% | [2] -2.3% | [3] -4.5% | [4] -3.9% | [5] 22.9%

Cc1cc2nc(CC(=O)c3cccc([N+](=O)[O-])c3)c(=O)[nH]c2cc1C
inactive: [1] 22.2% | [2] 7.1% | [3] 20.5% | [4] -6.15% | [5] 39.5%

N#Cc1ccc(OC(=O)Nc2ccc(Cl)c(Cl)c2)cc1
inactive: [1] -7.65% | [2] 20.9% | [3] 8.35% | [4] 9.95% | [5] 5.8%

CCCCCCCCOC(=O)c1ccccn1
inactive: [1] -6.75% | [2] -8.05% | [3] -59% | [4] 16.6% | [5] -3.2%

O=C(O)[C@@H]1[C@H]2C[C@H]3c4[nH]c5ccccc5c4CCN3C[C@@H]2CC[C@@H]1O
inactive: [6] -27% | [2] 9.45% | [3] 6.5% | [4] -20.6% | [5] -19.9%

CCNc1nc2c(cnn2C)c(=O)[nH]1
inactive: [6] 28.4% | [2] 4.4% | [3] -34.1% | [4] 28.1% | [5] 29.4%

S=C1CCCCCN1
inactive: [6] 17.8% | [2] 42.6% | [3] 9.95% | [4] 30.4% | [5] 30.8%

CC1(O)CCCCC1O (stereo unspecified)
inactive: [6] -37.6% | [2] -8.3% | [3] -20.9% | [4] -13.8% | [5] -15.3%

COC(=O)/C=C\C(=O)OC
inactive: [6] 6.85% | [2] -15.1% | [3] -5.65% | [4] -10.3% | [5] 14.7%

CCCCC(=O)c1ccc(OC)cc1
inactive: [6] -8.4% | [2] 2.75% | [3] 6.75% | [4] -8.3% | [5] -6.4%

O=C(CS)Nc1ccc2ccccc2c1
inactive: [6] -0.85% | [2] 22% | [3] -36.9% | [4] -7.85% | [5] -1.15%

NC(N)=Nc1cc2ccccc2c2ccccc12
inactive: [6] -7.15% | [2] -7.5% | [3] -14% | [4] -3% | [5] -4.95%

CCCCCCCCO
inactive: [2] 2.25% | [4] -20.4% | [5] -13.2%

O=C(NCc1ccco1)Nc1c(Cl)cc(Cl)cc1Cl
inactive: [6] -26.1% | [2] -2.85% | [4] -13.4% | [5] -3.6%

CCCCN(CCCC)CCCO
inactive: [6] -24.5% | [2] -11.3% | [3] -27.7% | [4] -2.7% | [5] -21.1%

CCCCC/C=N/Nc1nc(C)cc(=O)[nH]1
inactive: [6] -5.6% | [2] -8.95% | [3] 15.7% | [4] -2.9% | [5] 4.4%

CCc1nn(Cc2ccccc2)c2nc(C)c(CCc3ccccc3)c(Cl)c12
inactive: [6] -4.6% | [2] -0.45% | [3] 2.6% | [4] 7.35% | [5] -2.75%

NCCCN
inactive: [6] -7.05% | [2] -11.1% | [3] -5.9% | [4] 3.6% | [5] 6.55%

CCC(C)(O)c1ccc(C)cc1 (stereo unspecified)
inactive: [2] 31.8% | [3] -21.1% | [4] 19.6% | [5] 6.4%

O=C(O)/C=C/c1ccc2c(c1)CCC2
inactive: [6] 18.1% | [2] 48.4% | [3] 23.8% | [4] 50.6% | [5] 42.2%

c1ccc(CN2COc3c(ccc4c3OCN(Cc3ccccc3)C4)C2)cc1
inactive: [6] 20.8% | [2] 23.1% | [3] -22.7% | [4] 9.7% | [5] 8.3%
